Measured values reported in PubChem BioAssay (NCI).
About 83,000 compounds went through this panel and 20% of them were active in at least one assay; those are over-represented in the sample as a whole.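 Growth was measured after 48 h exposure to one concentration of compound in 96-well plates. Values under 10 count as active.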 Values without a mark were called inactive. Calls of active or inactive are those of the source.

Key:
Experiment in all cases: NCI-60 one-dose screen, 48 h (100 = growth as untreated, 0 = no growth, -100 = all killed)
Settings in all cases: 10 µM unless noted
[1] = tested on: SK-MEL-2 melanoma
[2] = tested on: SN12C renal
[3] = tested on: UO-31 renal
[4] = tested on: TK-10 renal
[5] = tested on: ACHN renal
[6] = tested on: CAKI-1 renal
[7] = tested on: A498 renal
[8] = tested on: CCRF-CEM leukemia
[9] = tested on: MOLT-4 leukemia
[10] = tested on: EKVX NSCLC

Row | Compound | growth [1] | growth [2] | growth [3] | growth [4] | growth [5] | growth [6] | growth [7] | growth [8] | growth [9] | growth [10] [%]
1 | Cc1ccc(S(=O)(=O)Nc2ccccc2)cc1N | 87.4% | 91.3% | 81.2% | 121% | 101% | 89.5% | 76.9% | 110% | 96.6% | 
2 | CC1Cc2c(Cl)ncnc2N(C)c2ccc(Cl)cc21 (stereo not given) | -27.7% (active) | 2.41% (active) | 19.6% | 11.2% | 11.8% | 8.59% (active) | -34.9% (active) | 19.4% | 8.07% (active) | 
3 | CCOC(=O)c1nn(C2CCCCO2)c2ccc(NS(=O)(=O)c3ccc(C)cc3)cc12 (stereo not given) | 106% | 93.6% | 82.7% | 111% | 94.3% | 77.8% | 62.9% | 98.9% | 86.2% | 
4 | COC(=O)C(=Cc1ccccc1[N+](=O)[O-])C(=O)OC | 73.5% | 51.1% | 31.2% | 14.7% | 48.7% | 31.2% | 69.1% | -1.09% (active) | 4.68% (active) | 
5 | COc1ccc(C(=O)CCC(=O)O)cc1 | 102% | 89% | 71.7% | 105% | 100% | 98.4% | 104% | 48.6% | 86.2% | 
6 | O=C(O)CSCc1nnc2n(Cc3ccccc3)c(=O)c3c4c(sc3n12)CCCC4 | 79.3% | 96% | 90.2% | 127% | 89.3% | 99.2% | 112% | 81% | 71.8% | 
7 | COc1ccc(-c2cc(-c3ccc(OC)c(OC)c3)nc(SCCCCCC(=O)NO)n2)cc1 | 52.5% | 77% | 68.6% | 44.9% | 81.3% | 53.7% | 66.7% | 22.7% | 14% | 
8 | CC(C)(C)c1cc(C(=O)N2CCC(C(=O)NCCN)CC2)cc(C(C)(C)C)c1 | 97.4% | 89.5% | 93.3% | 98.4% | 108% | 80.7% | 56.6% | 94.8% | 98.5% | 
9 | COc1cc(-c2cc(-c3ccc(Nc4ncnc5cc(Cl)ccc45)cc3)nc(N3CCCCC3)n2)cc(OC)c1OC | 91% | 90.9% | 80% | 111% | 96.8% | 93.1% | 89.5% | 107% | 90.8% | 
10 | CC(C)=CC/C=C(/C)[C@H]1CC[C@]2(C)[C@@H]1CC[C@@H]1[C@@]3(C)CCC(=O)NC(C)(C)[C@@H]3CC[C@]12C | 3.93% [100 µM] (active) | -81.2% [100 µM] (active) | -98.7% [100 µM] (active) | 3.59% [100 µM] (active) | -63.5% [100 µM] (active) | 6.46% [100 µM] (active) | -16.4% [100 µM] (active) | -9.45% [100 µM] (active) | -14.3% [100 µM] (active) | 
11 | O=C(COc1cccc(/C=C2\Oc3ccccc3C2=O)c1)c1ccc([N+](=O)[O-])cc1 | 92.1% | 92.6% | 81.2% | 119% | 101% | 108% | 100% | 63.1% | 72% | 
12 | CCCn1ccnc1C(O)c1ccc(OCc2ccccc2)c(OC)c1 (stereo not given) | 91.3% | 92.3% | 63.7% | 77.8% | 93.6% | 74.8% | 102% | 94% | 98.5% | 
13 | CC(C)C1=NOC(=O)C1=Cc1cn(-c2ccccc2)nc1-c1cccc([N+](=O)[O-])c1 | 101% | 78.3% | 74.3% | 89.5% | 99.2% | 64.6% | 76.3% | 2.68% (active) | 3.44% (active) | 
14 | N#Cc1ccc(-c2ccc(COc3ccc(CC4SC(=O)NC4=O)cc3)cc2)cc1 (stereo not given) |  | 74.4% | 48.1% | 85.9% | 52.4% | 48.1% | 99.7% | 61.5% | 37.8% | 48
15 | Cc1ccc(S(=O)(=O)Oc2ccc([N+](=O)[O-])cc2[N+](=O)[O-])cc1 | 78.8% | 32.7% | 73.6% | 110% | 104% | 82.3% | 94.3% | 23% | 54.2% | 
16 | N#Cc1c(Cl)nc(SCC2CO2)nc1-c1ccccc1 (stereo not given) | 70.1% | 95.9% | 66.1% | 111% | 95.5% | 87.9% | 108% | 110% | 113% | 
17 | CC(C)C1=NOC(=O)C1=Cc1cn(-c2ccccc2)nc1-c1ccc(Br)cc1 | 87% | 84.8% | 67.9% | 91.5% | 81.5% | 62.9% | 57% | 2.56% (active) | -15.7% (active) | 
18 | c1nc(N2CCOCC2)c2[nH]ccc2n1 |  | 104% | 87.6% | 95.3% | 109% | 103% | 96.3% | 107% | 94% | 103
19 | Oc1c(CNCCNCc2cc(Cl)cc(Cc3ccccc3)c2O)cc(Cl)cc1Cc1ccccc1 | 27.1% | 19.1% | -20% (active) | 36.8% | 10.3% | 6.39% (active) | 36.2% | 8.47% (active) | 18.2% | 
20 | COc1cccc(-c2[nH]c(=S)ncc2C(=O)c2ccccc2)c1 | 99.9% | 94.4% | 75.9% | 100% | 91.1% | 58.9% | 75% | 93.7% | 76.8% | 
21 | CCCc1cc2cc(-n3nc(C)c4c3CC(C)(C)CC4=O)cc(NC3CCSCC3)c2c(=O)[nH]1 | 71.6% | 39.8% | 61% | 43.4% | 38.5% | 68.8% | 71.4% | 100% | 49.8% | 
22 | Cc1cc(N2CCCCCC2)nc(N2CCN(CC(=O)Nc3ccc4c(ccn4Cc4ccccc4)c3)CC2)n1 | 52.8% | 57.1% | 27.7% | 83.4% | 55.1% | 33.3% | 8.99% (active) | 50.2% | 41.1% | 
23 | CCOC(=O)/C(C#N)=C(\C)CCc1ccccc1 | 106% | 118% | 99.6% | 140% | 101% | 80.9% | 77.9% | 102% | 153% | 
24 | COc1ccc(/C=C(/C(=O)c2ccc(Cl)cc2)C(=O)C(F)(F)F)cc1 | 86.4% | 98% | 78.6% | 75.3% | 110% | 94.3% | 82.4% | 89.7% | 85.8% | 
25 | NC(=S)Cc1ccccc1 | 103% | 94.7% | 84.4% | 94.3% | 98.1% | 89.1% | 73.6% | 105% | 103% | 
26 | CCOC(=O)C1=C(C(=O)c2ccc(Br)cc2)C(c2ccc(Br)cc2)NC(=S)N1 (stereo not given) | 110% | 98.3% | 76.8% | 130% | 97.6% | 86% | 90.6% | 114% | 114% | 
27 | CCN(CC)CCCC(C)Nc1c2ccc(C)cc2nc2ccc(OC)cc12 (stereo not given) | 39.2% | 43.3% | -16.5% (active) | 15.4% | 25.5% | 38% | 70.2% | 30.9% | 9.16% (active) | 
28 | N#C/C(C(=O)c1ccccc1)=C1/C(=O)Nc2ccc(Br)cc21 | 113% | 91.8% | 67.2% | 142% | 88.7% | 84% | 96.8% | 110% | 101% | 
29 | CC(C)C1=NOC(=O)C1=Cc1cn(-c2cccnc2)nc1-c1ccccc1 | 111% | 87.5% | 89.7% | 101% | 99.2% | 78% | 99.2% | 11.4% | 11.8% | 
30 | C=CCCC1(C)NC(=O)NC1=O (stereo not given) | 102% | 97.9% | 97.8% | 89.9% | 112% | 93.3% | 88.5% | 85.6% | 83.7% | 
